# PubChem BioAssay (NCATS)
# A number with no mark means an inactive call. Inconclusive results are not listed. Where a call stands in place of a potency, no number is given. Activity calls are given as the source filed them. Unless noted, the call rests on the fitted dose curve; in most records, active means well fitted curve in the direction sought with a large enough effect; inconclusive means small, poorly fitted or top-dose-only effect, or another doubt; inactive means no such curve, though single readings can be large; an effect the other way counts as inactive or inconclusive.
# Assays:
# [1] = biological target: T1, Hexokinase-4 (Homo sapiens) + Glucokinase regulatory protein (Homo sapiens) (UniProt P35557+Q14397); assay: qHTS assay for inhibitors of recombinant human GCK-GKRP interaction: Diaphorase-coupled assay (AID 743205); settings: G6PDH/diaphorase resorufin fluorescence; series mostly up to 57.5 µM
# Summary of the method: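 Inhibitors of the GCK–GKRP complex relieve GKRP suppression of GCK, detected through a G6PDH–diaphorase cascade reducing resazurin. Human GST-GCK and FLAG-GKRP are used at 10 nM with 5 mM glucose and 0.4 mM ATP.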
# [2] = biological target: T1, Hexokinase-4 (Homo sapiens) + Glucokinase regulatory protein (Homo sapiens); assay: qHTS assay for inhibitors of recombinant human GCK-GKRP interaction: ADP-Glo assay (AID 743206); settings: ADP-Glo luminescence, 60 min; series mostly up to 76.9 µM
# Summary of the method: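 GST-GCK and FLAG-GKRP (15 nM each in the dispensed mix, with 2 uM S6P) react with 0.4 mM ATP and 5 mM glucose (final) in Hepes pH 7.6 for 60 min at room temperature. ADP is measured by ADP-Glo luminescence.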
# [3] = biological target: T1, Hexokinase-4 (Homo sapiens) + Glucokinase regulatory protein (Homo sapiens); assay: qHTS assay for inhibitors of recombinant human GCK-GKRP interaction: HTRF assay (AID 743207); settings: recombinant GCK-GKRP HTRF binding, 60 min, with sorbitol-6-phosphate; series mostly up to 57.5 µM
# Summary of the method: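 Steps: dispense GCK–GKRP complex (5 nM each, GST- and FLAG-tagged) with 2 uM S6P; pin in compounds; add XL665/Eu-cryptate-labelled antibodies; incubate 60 min at room temperature; read time-resolved FRET at 665 and 615 nm.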
# [4] = qHTS assay for measurement of the activity of small molecule inhibitors on Zika virus induced Caspase-3 activity in human iPSC derived neural progenitor cells (hNPCs) (AID 1224857); settings: hNPCs ZIKV-induced caspase-3/7, Caspase-Glo luminescence, 6 h; series mostly up to 45.7 µM; further: nearly all actives have a fitted effect of over 65% in size
# Summary of the method: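 Cells were plated at 350 per well and grown 16 to 20 hours. Compound pretreatment lasted one hour, after which ZIKV (2 FFU/cell) was added for 6 hours. Percent inhibition was normalized between uninfected and infected controls.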
# [5] = qHTS assay for measurement of the activity of small molecule inhibitors on Zika virus induced Caspase-3 activity in human astrocytoma cells (AID 1224859); settings: SNB-19 ZIKV-induced caspase-3/7, luminescence, 6 h; series mostly up to 45.7 µM
# Summary of the method: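 Percent inhibition of virus-induced caspase-3/7 signal is calculated against uninfected and ZIKV-infected control cells. Cells are SNB-19, infected at 2 FFU/cell for 6 h after 1 h compound exposure.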
# [6] = Natriuretic polypeptide receptor (hNpr1) antagonism - Pilot counterscreen GloSensor control cell line (AID 1347045; calls by dose curve; further: potency means the concentration at half of the fitted maximal effect); settings: HEK293 cGMP GloSensor cells, SNP-stimulated luminescence, 20 min; series mostly up to 38.3 µM
# Summary of the method: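 HEK293 cells carrying the GloSensor cGMP sensor (GIP/pGS-40F) were loaded with 2% GloSensor reagent for 2 h, exposed to compounds for 30 min, and then stimulated with 50 uM sodium nitroprusside for 20 min at room temperature.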
# [7] = biological target: Atrial natriuretic peptide receptor 1 (Homo sapiens) (UniProt P16066); assay: Natriuretic polypeptide receptor (hNpr1) antagonism - Pilot screen (AID 1347049; calls by dose curve;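 further: agonist-evoked cGMP luminescence read 20 min after hNppA addition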); settings: hNpr1 cells, antagonist mode cGMP read-out; series mostly up to 57.5 µM
# Summary of the method: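 HEK293 cells co-expressing hNpr1 and the GloSensor pGS-40F cGMP luciferase sensor were preloaded with 2% GloSensor reagent for 2 h. Compounds were added for 30 min at room temperature, then cells were stimulated with 0.1 nM hNppA for 20 min before luminescence readout.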
# [8] = biological target: Atrial natriuretic peptide receptor 2 (Homo sapiens) (UniProt P20594); assay: Natriuretic polypeptide receptor (hNpr2) antagonism - Pilot subtype selectivity assay (AID 1347050; calls by dose curve); settings: NPR2-expressing cells, cGMP antagonist-mode read-out; series mostly up to 38.3 µM
# Summary of the method: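 cGMP-sensor HEK293/hNpr2 cells; 2% GloSensor reagent 2 h RT; compounds 30 min; baseline luminescence read; 1 nM hNppC agonist 20 min RT; final luminescence read by CCD camera. Antagonism = reduced post-agonist signal.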
# [9] = qHTS Assay for Identifying Gametocytocidal Compounds (AID 743244);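 further: actives lower the fluorescent signal which means gametocytes are killed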; settings: P. falciparum 3D7 stage III-V gametocytes, alamarBlue, 72 h; max response: hits give low values
# Summary of the method: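 3D7 gametocytes, stages III–V, 20,000/well; cpd 72 h, 37 °C/5% CO2; + alamarBlue 24 h; fluor. Ex 525/Em 598.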
# [10] = P-glycoprotein substrates identified in KB-3-1 adenocarcinoma cell line, qHTS therapeutic library screen (AID 1346986); settings: KB-3-1 parental cells viability, CellTiter-Glo, 72 h; series mostly up to 44.5 µM;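 further: potency means the concentration at half of the fitted maximal effect; potency is for cytotoxicity meaning loss of cell viability; nearly all actives have a fitted effect of over 60% in size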
# Summary of the method: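 KB-3-1 parental cells and P-gp-overexpressing KB-8-5-11 (colchicine omitted during assay) plated at 500 cells/well, dosed in dose-response, incubated 72 h at 37 degree C. CellTiter-Glo luminescence read; KB-8-5-11 also tested with tariquidar.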
# [11] = P-glycoprotein substrates identified in KB-8-5-11 adenocarcinoma cell line, qHTS therapeutic library screen (AID 1346987); settings: KB-8-5-11 (P-gp overexpressing) viability, CellTiter-Glo, 72 h; series mostly up to 44.5 µM; further: potency means the concentration at half of the fitted maximal effect; nearly all actives have a fitted effect of over 65% in size
# Summary of the method: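 KB-8-5-11: colchicine-selected sub-line of KB-3-1 over-expressing P-gp; assay medium lacked colchicine. 72 h drug exposure at 37 degree C, CellTiter-Glo.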
# Chain of Atrial natriuretic peptide receptor 2 (Homo sapiens) (P20594 whole entry, looked up): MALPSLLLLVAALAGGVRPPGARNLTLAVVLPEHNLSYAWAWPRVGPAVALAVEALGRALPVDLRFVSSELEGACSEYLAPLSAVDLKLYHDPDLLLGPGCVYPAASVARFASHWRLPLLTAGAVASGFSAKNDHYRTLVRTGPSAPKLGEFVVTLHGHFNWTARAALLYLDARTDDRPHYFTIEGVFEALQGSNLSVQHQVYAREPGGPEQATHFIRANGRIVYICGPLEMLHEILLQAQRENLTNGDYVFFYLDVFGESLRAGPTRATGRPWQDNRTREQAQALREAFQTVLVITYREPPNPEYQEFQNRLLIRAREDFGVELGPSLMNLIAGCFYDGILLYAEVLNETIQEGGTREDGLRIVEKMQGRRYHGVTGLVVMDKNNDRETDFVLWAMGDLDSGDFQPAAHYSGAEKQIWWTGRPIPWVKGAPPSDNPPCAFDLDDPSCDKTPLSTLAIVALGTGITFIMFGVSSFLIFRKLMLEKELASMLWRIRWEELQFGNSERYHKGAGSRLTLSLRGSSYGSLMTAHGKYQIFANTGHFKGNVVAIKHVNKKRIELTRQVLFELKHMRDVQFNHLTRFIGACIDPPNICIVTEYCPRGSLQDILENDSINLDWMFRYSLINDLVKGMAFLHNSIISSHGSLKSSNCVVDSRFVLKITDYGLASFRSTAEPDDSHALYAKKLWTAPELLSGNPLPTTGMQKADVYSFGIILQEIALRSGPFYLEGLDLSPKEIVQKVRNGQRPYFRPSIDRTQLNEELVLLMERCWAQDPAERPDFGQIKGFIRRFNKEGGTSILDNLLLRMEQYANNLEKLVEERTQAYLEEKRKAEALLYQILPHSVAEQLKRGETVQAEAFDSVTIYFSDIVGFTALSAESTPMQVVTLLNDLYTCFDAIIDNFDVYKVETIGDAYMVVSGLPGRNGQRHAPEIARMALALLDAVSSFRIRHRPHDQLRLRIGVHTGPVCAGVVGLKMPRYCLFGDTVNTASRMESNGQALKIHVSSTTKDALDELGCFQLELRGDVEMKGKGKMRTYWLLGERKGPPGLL
# Chain of Atrial natriuretic peptide receptor 1 (Homo sapiens) (P16066 whole entry, looked up): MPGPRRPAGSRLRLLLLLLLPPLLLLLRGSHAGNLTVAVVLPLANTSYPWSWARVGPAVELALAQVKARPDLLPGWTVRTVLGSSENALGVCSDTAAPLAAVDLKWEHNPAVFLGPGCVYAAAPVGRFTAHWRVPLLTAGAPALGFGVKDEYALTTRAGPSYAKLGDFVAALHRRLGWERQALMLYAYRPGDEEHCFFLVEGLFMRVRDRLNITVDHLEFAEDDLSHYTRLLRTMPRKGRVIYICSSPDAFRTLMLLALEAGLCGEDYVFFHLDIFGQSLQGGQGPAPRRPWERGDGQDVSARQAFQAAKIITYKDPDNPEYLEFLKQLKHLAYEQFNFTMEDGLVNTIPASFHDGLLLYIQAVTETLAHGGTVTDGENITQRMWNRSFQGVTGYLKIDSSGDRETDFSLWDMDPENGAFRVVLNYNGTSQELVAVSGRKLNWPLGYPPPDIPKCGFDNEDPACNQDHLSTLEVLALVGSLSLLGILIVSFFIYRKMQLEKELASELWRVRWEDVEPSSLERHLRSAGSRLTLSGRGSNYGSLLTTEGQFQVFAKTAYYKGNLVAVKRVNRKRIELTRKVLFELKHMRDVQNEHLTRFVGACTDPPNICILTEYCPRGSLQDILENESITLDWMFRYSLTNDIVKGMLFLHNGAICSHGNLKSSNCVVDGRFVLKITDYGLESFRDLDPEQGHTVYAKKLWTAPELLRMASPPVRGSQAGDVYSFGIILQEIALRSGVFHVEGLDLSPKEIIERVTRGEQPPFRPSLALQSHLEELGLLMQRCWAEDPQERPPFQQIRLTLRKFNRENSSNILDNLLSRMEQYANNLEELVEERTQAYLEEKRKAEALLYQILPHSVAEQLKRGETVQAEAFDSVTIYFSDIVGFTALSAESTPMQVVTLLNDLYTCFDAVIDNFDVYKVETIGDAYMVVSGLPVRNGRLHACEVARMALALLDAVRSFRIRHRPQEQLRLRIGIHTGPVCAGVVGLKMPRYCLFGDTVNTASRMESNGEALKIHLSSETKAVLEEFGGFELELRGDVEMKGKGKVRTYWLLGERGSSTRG
# T1 sequence (P35557 whole entry, looked up): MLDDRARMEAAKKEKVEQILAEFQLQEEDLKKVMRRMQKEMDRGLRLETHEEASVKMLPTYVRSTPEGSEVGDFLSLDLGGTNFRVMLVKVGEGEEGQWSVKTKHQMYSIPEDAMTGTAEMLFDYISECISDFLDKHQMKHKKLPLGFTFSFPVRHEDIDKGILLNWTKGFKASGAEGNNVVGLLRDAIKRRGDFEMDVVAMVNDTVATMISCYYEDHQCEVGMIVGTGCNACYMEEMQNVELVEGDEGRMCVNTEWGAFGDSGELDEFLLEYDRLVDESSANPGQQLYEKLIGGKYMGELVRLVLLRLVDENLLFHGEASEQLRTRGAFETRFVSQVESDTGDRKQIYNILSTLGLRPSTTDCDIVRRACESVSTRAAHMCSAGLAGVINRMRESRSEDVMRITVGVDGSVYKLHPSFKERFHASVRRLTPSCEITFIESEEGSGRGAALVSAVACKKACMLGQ
# T1 sequence (Q14397 whole entry, looked up): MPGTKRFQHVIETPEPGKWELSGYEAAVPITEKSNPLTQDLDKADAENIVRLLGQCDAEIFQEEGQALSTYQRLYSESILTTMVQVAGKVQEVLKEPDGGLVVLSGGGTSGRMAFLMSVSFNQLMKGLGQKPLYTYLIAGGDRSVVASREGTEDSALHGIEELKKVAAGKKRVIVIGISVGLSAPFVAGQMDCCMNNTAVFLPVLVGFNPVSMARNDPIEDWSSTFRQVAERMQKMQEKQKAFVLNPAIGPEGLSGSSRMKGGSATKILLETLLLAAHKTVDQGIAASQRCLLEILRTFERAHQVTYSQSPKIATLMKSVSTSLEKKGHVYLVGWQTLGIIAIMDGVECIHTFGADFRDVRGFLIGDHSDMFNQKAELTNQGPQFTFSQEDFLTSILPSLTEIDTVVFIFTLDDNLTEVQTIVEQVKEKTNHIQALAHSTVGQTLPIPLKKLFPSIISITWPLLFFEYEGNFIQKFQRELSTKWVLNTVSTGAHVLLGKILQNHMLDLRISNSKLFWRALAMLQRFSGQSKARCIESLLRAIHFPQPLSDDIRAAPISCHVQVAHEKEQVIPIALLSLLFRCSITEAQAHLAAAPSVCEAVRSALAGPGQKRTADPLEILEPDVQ
SMILES,Potency [1],Potency [2],Potency [3],Potency [4],Potency [5],Potency [6],Potency [7],Potency [8],max response [9] [%],Potency [10],Potency [11]
O=c1onc2cnc3ccccc3n12,inactive,inactive,inactive,inactive,inactive,261 nM (active),inactive,inactive,,,
CNc1ncnc2c1ncn2[C@H]1C[C@H](OP(=O)(O)O)[C@@H](COP(=O)(O)O)O1,inactive,inactive,inactive,inactive,inactive,inactive,inactive,inactive,,,
Nc1ncnc2c1nc(Br)n2C1OC2COP(=O)(O)O[C@@H]2C1O (stereo not given in full),inactive,inactive,inactive,inactive,inactive,inactive,inactive,inactive,,,
Nc1ncnc2c1c(-c1ccc(Oc3ccccc3)cc1)cn2C1CCCC1,inactive,inactive,inactive,inactive,inactive,,inactive,inactive,4.42,1640 nM (active),14600 nM (active)
OC[C@H]1O[C@@H](n2cnc3cncnc32)[C@H](O)[C@@H]1O,inactive,inactive,inactive,inactive,inactive,inactive,inactive,inactive,19.7,,
CNCCNS(=O)(=O)c1cccc2cnccc12,inactive,inactive,inactive,inactive,inactive,inactive,inactive,inactive,18.9,,
C=CCN1CCc2c(cc(O)c(O)c2Br)[C@@H](c2ccccc2)C1,inactive,inactive,inactive,inactive,inactive,inactive,inactive,inactive,,,
COc1cc(N)c(Cl)cc1C(=O)OCCN1CCCCC1,inactive,inactive,inactive,inactive,inactive,inactive,inactive,inactive,,,
C#CC(N)CCC(=O)O (stereo not given),inactive,inactive,inactive,inactive,inactive,inactive,inactive,inactive,8.18,,
O=[N+]([O-])c1cccc2c(Br)[nH]nc12,inactive,inactive,inactive,inactive,inactive,inactive,inactive,inactive,-25.7,,
CCCCCCC/C=C\CCCCCCCCC(=O)O,inactive,inactive,inactive,inactive,inactive,inactive,inactive,inactive,37.6,,
